High-throughput results deposited in PubChem BioAssay by The Scripps Research Institute Molecular Screening Center.
ssDAF12 agonist: activates DAF-12 receptor from parasite S. stercoralis; HEK293 ssDAF-12/GRIP1 lit1-tk-luc reporter, luminescence; % of 3 µM dafachronic acid response; activation, % at 6.8 µM; 370,000 tested, 1% active; AID 652126;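 active means activation above the mean over all tested compounds plus 3 SD, cut at about 0.9% in these data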;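 further: 0% = DMSO-only wells and 100% = 3 µM delta7-dafachronic acid wells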
Wee1 stabilizer: blocks degradation of human Wee1 kinase. AID 1321. reporter increase, % at 5 µM. HeLa Luc-Wee1K328M stability, luciferase luminescence; 100% = proteasome inhibitor MG132 effect. 220,000 tested, 1.2% active;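 active means activation above the mean of all tested compounds plus 3 SD, set per screening run, cut at about 8.8% in these data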;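 further: cells exposed to compound for 20 h before luminescence read; 0% = DMSO alone and 100% = MG132 at 30 µM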
Target sequence (P30291 whole entry K328M): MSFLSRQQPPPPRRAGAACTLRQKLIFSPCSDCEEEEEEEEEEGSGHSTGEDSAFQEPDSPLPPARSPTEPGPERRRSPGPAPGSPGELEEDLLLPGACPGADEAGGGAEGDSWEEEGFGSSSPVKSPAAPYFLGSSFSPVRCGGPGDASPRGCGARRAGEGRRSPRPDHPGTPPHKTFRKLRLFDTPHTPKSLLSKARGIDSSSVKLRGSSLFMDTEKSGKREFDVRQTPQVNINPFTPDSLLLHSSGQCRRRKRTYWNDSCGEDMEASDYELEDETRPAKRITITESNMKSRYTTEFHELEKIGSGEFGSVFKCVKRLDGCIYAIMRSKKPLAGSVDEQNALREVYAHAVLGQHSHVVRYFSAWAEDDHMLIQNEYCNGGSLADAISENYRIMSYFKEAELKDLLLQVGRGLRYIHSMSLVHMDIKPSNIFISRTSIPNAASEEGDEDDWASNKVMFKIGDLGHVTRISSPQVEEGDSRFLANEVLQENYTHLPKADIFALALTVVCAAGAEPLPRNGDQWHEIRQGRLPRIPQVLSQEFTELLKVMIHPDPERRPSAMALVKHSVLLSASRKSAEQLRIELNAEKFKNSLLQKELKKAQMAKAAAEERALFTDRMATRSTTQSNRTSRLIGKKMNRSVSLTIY
DAX1 inh-1: inhibitors of DAX1 repression of SF-1 activated StAR promoter. HEK293T StAR-luciferase reporter, SF-1/DAX-1 repression relief. inhibition, % at 6.8 µM. 370,000 tested, 1.1% active;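 active means inhibition above the mean over all tested compounds plus 3 SD, cut at about 3.6% in these data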;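 further: 0% = DAX-1 cells with DMSO and 100% = cells lacking DAX-1 with DMSO; higher inhibition means more luminescence from relief of DAX-1 repression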
hcDAF-12 act: H. contortus DAF-12 activation, primary screen | HEK293 hcDAF-12 lit1-tk-luc reporter, luminescence; 0% DMSO, 100% Δ7-dafachronic acid | activation, % at 6.8 µM | 370,000 tested, 1.4% active | AID 652067;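 active means activation above the mean of all tested compounds plus 3 SD, cut at about 5.5% in these data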;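 further: 100% = response to 3 µM Δ7-dafachronic acid high control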
hgDAF12 agonist: activates the H. glycines DAF-12 receptor ligand-binding domain | activation, % at 6.8 µM | HEK293 GAL4-hgDAF12 UAS-luciferase reporter, agonist luminescence; normalized to butyrate control | 370,000 tested, 1.8% active;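 active means activation above a cutoff set at the mean of all screened compounds plus 3 SD, cut at about 10% in these data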;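 further: 0% = DMSO wells and 100% = sodium butyrate wells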
DAX1 inh-2: inhibitors of human orphan nuclear receptor DAX1 (NR0B1); HEK293 Gal4-DAX1 luciferase reporter, luminescence; inhibition, % at 6.75 µM; 340,000 tested, 0.99% active; AID 504766;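 active means inhibition above the mean over all tested compounds plus 3 SD, cut at about 4.2% in these data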;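 further: 0% = DAX1-transfected cells with DMSO and 100% = empty-vector control cells with DMSO; inhibition shows as a rise in luminescence from relieved DAX1 repression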
Active calls of the source: *; . = no result given. A selection: hits, their analogues and other compounds. The true share with any hit is near 4.6%.

SMILES | ssDAF12 agonist | Wee1 stabilizer | DAX1 inh-1 | hcDAF-12 act | hgDAF12 agonist | DAX1 inh-2
CCCc1cc(=O)oc2cc(OCC(=O)N3CCC(C(N)=O)CC3)ccc12 | -1 | . | -1 | 0 | 0 | 6.3*
Cc1ccc(-c2nnc(SCC(=O)Nc3ccc(Oc4ccccc4)cc3)n2-c2ccc(Cl)cc2)cc1 | -1 | . | -1 | 0 | -2 | .
CCn1c(=O)c(C(=O)CN(C)CC(=O)Nc2ccccc2Br)c(N)n(Cc2ccccc2)c1=O | -1 | . | 0 | -2 | -1 | -2
Cc1cc(NC(=O)c2ccco2)ncc1NC(=O)Cc1ccccc1 | 0 | 1 | 0 | 3 | 3 | 1
COc1ccc(-c2ccc(SC)nn2)cc1 | -1 | 1 | 4.4* | 5 | 5 | -3
COc1ccc(O)c(C(=O)c2cnc3nc4ccccc4n3c2)c1 | 0 | -1 | 0 | 6.1* | 2 | 2
O=C(Nc1ccc(NC(=O)c2cccc([N+](=O)[O-])c2)cc1)c1cccc([N+](=O)[O-])c1 | -1 | . | 1 | -2 | 1 | 1
N/C(=N\OC(=O)C1CCCCC1)c1ccccn1 | 0 | 2 | 2 | 2 | 12* | 0
Cc1ccccc1OCc1nc(-c2ccccc2)no1 | 0 | 11* | 1 | 4 | 8 | 0
O=C1c2ccccc2NC(c2ccc(O)cc2)N1/N=C/c1ccc(O)cc1 (centres undefined) | -1 | -4 | 1 | -2 | 8 | 2
CC(C)[C@H](NC(=O)N1CC(=O)Nc2ccccc21)C(=O)N[C@@H](Cc1ccccc1)C(=O)O | -2 | . | 2 | 0 | 3 | 7.0*
Cc1[nH]c2c([N+](=O)[O-])cccc2c1C | -1 | 3 | 0 | 1 | 1 | 4.2*
Cc1ccccc1NC(=O)Cc1nc(COC(=O)CCNS(=O)(=O)c2ccccc2)cs1 | -1 | . | 2 | 1 | 0 | 0
CCOC(=O)c1ccc2[nH]c(C)c(C)c2c1 | -1 | 2 | 2 | 1 | 7 | 0
O=C(COc1ccc(Cl)cc1)Nc1cccc(-c2ccc(N3CCOCC3)nn2)c1 | 0 | . | 3 | 5 | 12* | -1
COc1ccccc1C(=O)Nc1cc(C)on1 | 0 | . | 1 | 2 | 3 | 2
CCOC(=O)c1cc(-c2ccccc2)n(CCC(=O)O)c1C | -1 | -1 | -1 | -2 | 5 | 4.4*
O=C(COCc1ccccc1)NC1CCCCN(Cc2ccc(Cl)cc2)C1=O (centres undefined) | -1 | . | -1 | -3 | -2 | .
Cc1cccc(-n2c(SCC(=O)N(C)C3CCS(=O)(=O)C3)nc3ccccc3c2=O)c1C (centres undefined) | -1 | . | -2 | 0 | -4 | -1
COC(=O)[C@H](C)N(Cc1cn(Cc2ccccc2)nn1)S(=O)(=O)c1ccccc1Br | -1 | . | -1 | -1 | 2 | .
Cc1noc(C)c1NC(=O)Nc1ccc2c(c1)C(=O)N([C@H](C)CO)C[C@H](C)[C@@H](CN(C)C(=O)NC1CCCCC1)O2 | -1 | . | 0 | -1 | 0 | 1
COc1cc(C)c(C(=O)Oc2cc(C)c(C(=O)O)c(O)c2C)c(OC)c1C | -1 | -1 | -2 | 0 | 3 | 4.3*
CCCCOC(=O)CCc1c(C)[nH]c(=O)c(C#N)c1C | -1 | 2 | 1 | 0 | 1 | 0
COc1ccc(S(=O)(=O)N2CCCCCC2)cc1C(=O)N(C)CC(=O)Nc1ccc(Cl)c(Cl)c1 | -1 | . | -2 | 0 | -2 | 0
CCOC(=O)CC(=O)CSc1nc2c(cc1C#N)CCCCCC2 | -1 | . | 0 | 1 | 0 | 0
SMILES | ssDAF12 agonist | Wee1 stabilizer | DAX1 inh-1 | hcDAF-12 act | hgDAF12 agonist | DAX1 inh-2
CCOC(=O)C1=C(C)NC(C)=C(C(=O)OCC)C1C(=O)OCC(=O)Nc1ccc(NC(C)=O)cc1 | -1 | . | -1 | -1 | -3 | 0
COc1ccc(CNC(=O)COC(=O)[C@H](Cc2ccccc2)NC(=O)c2cccs2)cc1 | -2 | . | -1 | 0 | -4 | 0
Cc1cc2c(NC(=O)Nc3ccccc3)cccc2nn1 | -1 | 3 | 0 | -2 | -1 | 5.4*
CN1CCc2c(sc3c2c(=O)n(-c2ccccc2)c2n[nH]c(=S)n32)C1 | -2 | 1 | 0 | -2 | -1 | 4.7*
CC(C)(C)NC(=O)NC(=O)COC(=O)CNS(=O)(=O)c1ccc(Br)cc1Cl | 0 | 3 | 0 | 0 | 5 | 5.8*
CCOc1ccc(NC(=O)c2ccc(OC)cc2)cc1 | -1 | 2 | 1 | 0 | 13* | -1
O=C(Nc1ccccc1)OC1CC2CC1C1CCCC21 (centres undefined) | 0 | -1 | 3 | 0 | 12* | 1
CN(C)CC(O)c1ccc(C=Cc2ccc(Cl)cc2)cc1 (centres undefined) | -1 | . | 3 | 5 | 12* | 6.4*
O=[N+]([O-])c1cccc(CSC2=NCCN2S(=O)(=O)c2ccccc2)c1 | -1 | . | 0 | -2 | -2 | 0
COc1ccc(N2CCN(c3cnc4ccccc4n3)CC2)cc1 | 0 | -2 | 1 | 0 | 11* | 0
O=C(COC(=O)C1COc2ccccc2O1)Nc1ccccc1OC(F)F (centres undefined) | 0 | . | -1 | 3 | 1 | 1
COc1ccc(C(=O)C2CC2)cc1 | -1 | . | 0 | 1 | 5 | 2
COc1ccc(N2CCN(C(=O)CN(C)S(=O)(=O)c3cnc[nH]3)CC2)cc1 | 0 | 0 | -1 | 0 | -3 | 7.1*
CCN(CC)CCN1C(=O)C(=O)/C(=C(/O)c2ccc(F)cc2)C1c1cccnc1 (centres undefined) | -1 | 2 | 0 | -1 | 0 | 5.0*
CC1CCN(c2nc3ccccc3nc2C(C#N)C(=O)OC2CCCCC2)CC1 (centres undefined) | . | 12* | . | . | . | 2
CCOC(=O)c1cccc(NC(=O)c2cccs2)c1 | -1 | 2 | 0 | 0 | 5 | 1
CCN(CC(=O)NC1CCS(=O)(=O)C1)S(=O)(=O)c1ccc(Cl)c(C(F)(F)F)c1 (centres undefined) | -1 | . | 0 | -1 | 0 | -1
COC(=O)[C@H]1C[C@@]2(c3ccccc3)c3ccccc3N[C@H]2N1 | 0 | . | 0 | 5 | 1 | .
CC(C)NC(=O)OC[C@@H]1CSCCS(=O)(=O)N1 | -1 | . | 2 | 1 | 1 | .
COc1ccc(NC(=O)CCCC(=O)c2ccccc2)cc1OC | -1 | . | 0 | -1 | -1 | -1
CCOC(=O)CSc1nc(Cc2ccccc2)nc2ccccc12 | -1 | 1 | 0 | -3 | -1 | 4.3*
CCOc1ccc2nc(NC(=O)CSc3nc(SC)ns3)sc2c1 | 0 | 3 | 0 | 6.1* | 4 | 0
